Results reported in PubChem BioAssay (NCI).
The panel holds about 79,000 compounds, 15% with a hit somewhere; the sample as a whole holds those more often. Calls of active or inactive are those of the source. Cut-off read from the data, not from the text of the source: active = growth inhibition above about 70%; inactive = the rest.

Columns and labels:
[1] = NCI Yeast Anticancer Drug Screen. Data for the rad50 strain (AID 155);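 note: 0% = growth of vehicle-only cultures of the same strain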; settings: S. cerevisiae rad50 strain growth inhibition; at 50.0 µM; stronger effect = higher value
Summary of the method: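 A DNA repair-deficient yeast mutant serves as the test organism; compound-induced growth inhibition is calculated against vehicle-treated cells.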

[2] = NCI Yeast Anticancer Drug Screen. Data for the mec2-1 strain (AID 157); settings: S. cerevisiae mec2-1 strain, at 50.0 µM, stronger effect = higher value
Summary of the method: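 Readout is yeast growth inhibition, normalised to vehicle-treated controls, in the mec2-1 strain exposed to compound.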

[3] = NCI Yeast Anticancer Drug Screen. Data for the sgs1 mgt1 strain (AID 161);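 note: 0% = growth of cultures given vehicle only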; settings: S. cerevisiae sgs1 mgt1 strain, at 50.0 µM, stronger effect = higher value
Summary of the method: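 This yeast growth screen uses a strain with defined DNA-repair lesions; compound-treated growth is compared with vehicle-treated growth.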

[4] = NCI Yeast Anticancer Drug Screen. Data for the cln2 rad14 strain (AID 165);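 note: 0% = growth equal to vehicle treated cultures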; settings: S. cerevisiae cln2 rad14 strain, at 50.0 µM, stronger effect = higher value
Summary of the method: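 Relative to vehicle controls, growth inhibition of compound-treated cln2 rad14 yeast was recorded.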

[5] = NCI Yeast Anticancer Drug Screen. Data for the bub3 strain (AID 167); settings: S. cerevisiae bub3 mutant strain, at 50.0 µM, stronger effect = higher value
Summary of the method: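 Inhibition values come from growth of compound-treated mutant yeast normalised to vehicle-treated controls.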

[6] = NCI Yeast Anticancer Drug Screen. Data for the mlh1 rad18 strain (AID 175); settings: S. cerevisiae mlh1 rad18 strain growth inhibition; at 50.0 µM; stronger effect = higher value
Summary of the method: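 Test agents were incubated with a yeast strain of defined genotype (DNA damage repair defect). Inhibition of growth was derived by comparison with vehicle-exposed cultures.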

Measured: growth inhibition

CCOc1ccc(C=O)cc1OCC
inactive: [1] 0.15% | [2] -25.4% | [3] -9.3% | [4] -15.8% | [5] -2.7% | [6] -10.3%

COc1ccc(C(=O)c2ccc(Cl)cc2)c(O)c1OC
inactive: [1] -5.85% | [2] -6.55% | [3] -1.7% | [4] 3.9% | [5] 19.4% | [6] -9.4%

Cc1ccc(C)c(NC(=O)C(=O)C(C#N)c2c(Cl)cccc2Cl)c1 (stereo not given)
inactive: [1] -23.2% | [2] 16.5% | [3] 44.5% | [4] -24.4% | [5] 6.35% | [6] 28.9%

Cc1ccc(N2C(=O)c3ccccc3NC2(C)CCl)cc1 (stereo not given)
inactive: [1] 4.55% | [2] -9.25% | [3] 10.9% | [4] -3.7% | [5] 33.1% | [6] 1.3%

CCC(C)(O)C(C)(O)CC (stereo not given)
inactive: [1] -6.55% | [2] -13.8% | [3] 15.4% | [4] 17.6% | [5] -13.8% | [6] -8.8%

CCN(CC)C(=O)C1=C(C)NC(C)=C(C(=O)N(CC)CC)C1
inactive: [1] -36.7% | [2] -55% | [3] -18.6% | [4] -22.1% | [5] -8.35% | [6] -68.5%

c1ccc(N(c2ccccc2)C(c2ccccc2)(c2ccccc2)c2ccccc2)cc1
inactive: [1] 12.6% | [2] -2.65% | [3] 1.1% | [4] -36.3% | [5] -0.85% | [6] 7.85%

O=c1cc([O-])[n+](C2OC(CO)C(O)C2O)c2sccn12 (stereo not given)
inactive: [1] 10.2% | [2] 9.2% | [3] 16.6% | [4] -0.5% | [5] -2.55% | [6] -2.8%

c1ccc2c(c1)CCCN2c1nc(N2CCCCC2)nc(N2CCOCC2)n1
inactive: [1] 12.9% | [2] -17.9% | [3] 22.6% | [4] 22.1% | [5] 11.6% | [6] 20.1%

O=C1CCCC(=O)N1CCCO
inactive: [1] 10.1% | [2] -6.4% | [3] -24.2% | [4] -91% | [5] -6.4% | [6] 6.5%

OC1=CC(C2CCCCC2)CC(O)=C1 (stereo not given)
inactive: [1] 2.95% | [2] -0.65% | [3] -4.75% | [4] -7.9% | [5] -59.5% | [6] -17.1%

CCOC1(OCC)CS(=O)(=O)C1c1ccccc1 (stereo not given)
inactive: [1] -1.2% | [2] -10.2% | [3] 1.95% | [4] -26.2% | [5] 12.6% | [6] -18.6%

Cc1nn(C(=O)c2ccc(Cl)cc2)c2c1C(c1ccccc1[N+](=O)[O-])SC(N)=N2 (stereo not given)
inactive: [1] -9.6% | [2] -1.5% | [3] 7.05% | [4] 33% | [5] 27.6% | [6] -9.05%

COc1cc(C(CC(=O)O)CC(=O)O)cc(OC)c1OC
inactive: [1] -2.45% | [2] -8.8% | [3] 25.4% | [4] 7.05% | [5] 15.6% | [6] 12.6%

CCCCCC/C(C=O)=C\c1ccccc1
inactive: [1] 31.8% | [2] 17.6% | [3] 26.6% | [4] 16.4% | [5] -4.6% | [6] 20.4%

CCCCOC(=O)Nc1ccccc1OCC
inactive: [1] 6.7% | [2] -19.8% | [3] -0.35% | [4] -48.4% | [5] -20.5% | [6] -11.2%

OC(COc1cccc(C(F)(F)F)c1)CN1CCN(c2ccccc2)CC1 (stereo not given)
active: [1] 83.7% | [2] 83% | [3] 93.5% | [4] 86.7% | [5] 75.4% | [6] 87.3%

C/C(=N/NS(=O)(=O)c1ccc(C)cc1)C(=NO)/C(C)=N\NS(=O)(=O)c1ccc(C)cc1
inactive: [1] 55.6% | [3] 45.4% | [5] 49.9% | [6] 60.5%
active: [2] 70.2% | [4] 86.2%

Cc1cc(OC(C)C)cc(C)c1C(=O)OCC(C)CN1CCCC1 (stereo not given)
inactive: [1] 1.9% | [2] -16.8% | [3] 5.4% | [4] -15.1% | [5] -8.5% | [6] -18.2%

Clc1ccc2cn[nH]c2c1
inactive: [1] -50.4% | [2] -28.1% | [3] -23.2% | [4] 3.3% | [5] -18.9% | [6] -9.3%
